# Laboratory results taken from PubChem BioAssay AID1645850 (National Center for Advancing Translational Sciences (NCATS), 2021).
# Results filed as inconclusive are left out. Activity calls are given as the source filed them. Calls follow the shape of the dose curve; as a rule, active = well fitted curve in the direction sought with a large enough effect in the repeat runs; inconclusive = weak or mixed curves, or another doubt; inactive = no such curve, though single readings can be large or run the other way.
# Test: Comparison of Janus kinase inhibitors to block the type I interferon pathway in human skeletal muscle cells: CTG Counterscreen
# Conditions: human skeletal muscle cells viability, CellTiter-Glo ATP luminescence; series mostly up to 45.9 µM
# From the text: Assay Submitter (PI): Travis B. Kinder Ph.D.
# National Center for Advancing Translational Sciences (NCATS)
# The family of Janus kinases (JAK1, JAK2, JAK3, TYK2) mediate signal transduction from cytokine receptors through phosphorylation and activation of intracellular signaling pathways and transcription factors. Small molecule antagonists of JAKs (jakinibs) have been developed with varying selectivity for the use in malignancies and immune regulation. […] We have assayed a library of 48 jakinibs for their ability to inhibit the JAK1/TYK2-dependent type I interferon (IFN) - major histocompatibility complex (MHC) class I pathway in human skeletal muscle cells genome-engineered to fuse a pro-luminescent HiBiT peptide to endogenous MHC class I.
# The assay utilized CRISPR/Cas9 genome-engineered immortalized human myoblasts, C25cl48, where a pro-luminescent reporter HiBit was fused to the C-terminus of endogenous MHC class I allele HLA-B*08:01 (HLA-B HiBit myoblasts) (Kinder et al., 2020). HiBit is an 11 amino acid fragment of NanoLuc luminescent reporter (Promega Corporation), and when complexed to the larger LgBit fragment, the reconstituted enzyme produces light in the presence of furimazine substrate. Briefly, HLA-B HiBit myoblasts were plated into 1536-well plates, treated with 4.0 ng/ml human IFN-beta and 48 jakinibs in an 11-point, 1:3 titration with a high final concentration of 46 uM. After 24 hrs of treatment, cells were assayed by CellTiter-Glo Luminescent Cell Viability Assay (Promega) and luminescence measured by a ViewLux 1430 Ultra HTS (Perkin Elmer).
# 1. Kinder TB, Dranchak PK, Inglese J. High-Throughput Screening to Identify Inhibitors of the Type I Interferon-Major Histocompatibility Complex Class I Pathway in Skeletal Muscle. ACS Chem Biol. 2020 Jul 17;15(7):1974-1986. doi: 10.1021/acschembio.0c00343
# PROTOCOL TABLE (as described by Inglese et al., 2007)
# SEQUENCE No. (e.g., 1, 2, 3, etc.); PARAMETER (e.g., Cells, Incubation, Reagent, etc.); VALUE; DESCRIPTION
# 1a; Cells; 5 uL; Seed 250 cells/well with a Multidrop Combi (Thermo Scientific) into two Greiner 1536 well white/solid bottom, high base, TC plates (789173-F) in 5 ul/well of growth medium (GM) without dexamethasone into columns 1+2
# 1b; Cells; 5 uL; Seed 250 cells/well with a Multidrop Combi (Thermo Scientific) into two Greiner 1536 well white/solid bottom, high base, TC plates (789173-F) in 5 ul/well of GM without dexamethasone + 4 ng/ml IFN-beta into columns 3 - 48. Add metal lids with gas-exchange holes.
# 2; Incubate; 30 min; Incubate at 37C, 5% CO2, 95% RH
# 3; Compounds; 23 nl; Transfer DMSO control and library compounds in DMSO with Pin Tool (Wako)
# 4; Incubate; 24 hrs; Incubate at 37C, 5% CO2, 95% RH
# 5; Dispense; 2.5 ul; Add CellTiter Glo lytic reagent with a BioRAPTR FRD (Beckman Coulter)
# 6; Incubate; 10 min; Incubate in the dark at ambient temperature for lysis
# 7; Detector; 5 sec; Measure luminescence with ViewLux 1430 Ultra HTS (Perkin Elmer). Settings: Exposure = 2 sec, Gain = High, Speed = Slow, Binning = 2X
# NOTES (numbers refer to sequence above)
# 1; HLA-B HiBit myoblasts cultured in GM - 4:1 ratio DMEM Glutamax (Thermo Fisher, 10566) : M199 (Thermo Fisher, 11150), 10% FBS (Hyclone Standard), 1% Pen/Strep, 50 ug/ml fetuin, 10 ng/ml hEGF, 1 ng/ml bhFGF, 10 ug/ml insulin, 0.4 ug/ml dexamethasone (supplements from Promocell, C-39360). […] Recombinant human IFN-beta (Peprotech, 300-02BC) was reconstituted in water, diluted in GM, and aliquots stored at -80C until day of use.
# 3; Control plate contained DMSO in columns 1 and 4, digitonin (Sigma, D141) cytotoxicity control in DMSO at 20 mM in column 2, and ruxolitinib (Selleckchem, S1378) inhibitor control in DMSO 16-point, 1:2 titration, high concentration = 17 mM in column 3. Digitonin and ruxolitinib stocks were reconstituted at 20 and 50 mM in DMSO and aliquots stored at -20C. […]
row,SMILES,outcome
1,CCS(=O)(=O)N1CCN(c2ccc(Nc3ncc(C(N)=O)c(NC4CC4)n3)cc2)CC1,inactive
2,Cn1cc(Nc2nccc(N3C[C@H]4CC[C@@H](C3)N4C(=O)[C@@H]3CC3(F)F)n2)cn1,inactive
3,[2H]C([2H])([2H])NC(=O)c1nnc(NC(=O)C2CC2)cc1Nc1cccc(-c2ncn(C)n2)c1OC,inactive
4,CC(C)(O)C(=O)N1CCN(c2ccc(C(F)(F)F)c(C3=C(c4c[nH]c5ccccc45)C(=O)NC3=O)c2)CC1,inactive
5,Cc1oncc1C(=O)Nc1ccc(C(F)(F)F)cc1,inactive
6,CCS(=O)(=O)N1CC(CC#N)(n2cc(-c3ncnc4[nH]ccc34)cn2)C1,inactive
7,CC(C)(C)c1nc2c3cc[nH]c(=O)c3c3cc(F)ccc3c2[nH]1,inactive
8,CC1(C)CN(C(=O)c2ccc(-c3cccc4nc(NC(=O)C5CC5)nn34)cc2)C1,inactive
9,CCCS(=O)(=O)NC1CC(N(C)c2ncnc3[nH]ccc23)C1 (configuration not stated),inactive
10,CNS(=O)(=O)CC1CCC(N(C)c2ncnc3[nH]ccc23)CC1 (configuration not stated),inactive
11,CC[C@@H]1CN(C(=O)NCC(F)(F)F)C[C@@H]1c1cnc2cnc3[nH]ccc3n12,inactive
12,O=C(Nc1ccc(-c2ccnc(Nc3ccc(N4CCOCC4)cc3)n2)cc1)[C@@H]1CCCN1,inactive
13,CC[C@@](C)(Nc1ccnc(-c2c[nH]c3ncccc23)n1)C(=O)NCC(F)(F)F,inactive
14,Cc1cc(Nc2cc(CN3CCOCC3)c3nc(C)c(Cc4ccc(Cl)cc4F)n3n2)n[nH]1,inactive
15,N#CCNC(=O)c1ccc(-c2ccnc(Nc3ccc(N4CCOCC4)cc3)n2)cc1,inactive
16,N#C/C(=C\c1ccc(O)c(O)c1)C(=O)NCc1ccccc1,inactive
17,C=CC(=O)Nc1ccc(F)c(-c2ncnc3[nH]cc(C(=O)OCC)c23)c1,inactive
18,CN1CCN(c2cccc(Nc3nc4c(-c5ccc(S(C)(=O)=O)cc5)cccn4n3)c2)CC1,inactive
19,CCn1c(C(=O)N(C2CC2)C2CC2)cc2c3c(ncn3C)c(Nc3cc(C)n(C)n3)nc21,inactive
20,N#CC[C@H](C1CCCC1)n1cc(-c2ncnc3[nH]ccc23)cn1,inactive
21,C[C@@H]1CCN(C(=O)CC#N)C[C@@H]1N(C)c1ncnc2[nH]ccc12,inactive
22,CC(C)(C)NS(=O)(=O)c1ccc(-c2ccc3[nH]nc(N)c3c2)cc1,inactive
23,NC(=O)c1cnc2[nH]ccc2c1NC1C2CC3C[C@H]1CC(O)(C3)C2 (some centres not stated),inactive
24,CN(C)c1ccc(Nc2nc(N)n(C(=O)c3c(F)cccc3F)n2)cc1,inactive
25,O=C(Nc1ccnc(NC(=O)C2CC2)c1)c1c(Cl)cccc1Cl,inactive
26,COc1cc2ncnc(Nc3ccc(O)cc3)c2cc1OC,inactive
27,CC(C)(C)NC(=O)Nc1cccc(Nc2ncc(F)c(NC(C)(C)CO)n2)c1,inactive
